# ChEMBL document CHEMBL4513216, “Probing the Open Global Health Chemical Diversity Library for Multistage-Active Starting Points for Next-Generation Antimalarials” (ACS Infect Dis, 2020)
# In all, about 69,000 compounds went through this assay and about 8,600 (12%) showed an effect of 50% or more. For the sample, strong results were picked, then their nearest neighbours and some compounds at random.
# Test system: Plasmodium berghei
# Experiment: Screen against P. berghei liver stage (PbLuc), transformed with Luciferase, at 10uM
# Type: functional, HepG2
# Details: tested at 10 uM
row,SMILES,INHIBITION
1,CC(C)(C)n1ncc2c1NC(=O)CC2c1cccs1 (stereo not drawn),-0.87%
2,Cc1ccc(NC2CCN(C(=O)CCn3nc(C)cc3C)CC2)nn1,15.4%
3,O=C(Cc1ccccc1F)N1CCCCC1c1ccn2ccnc2n1 (stereo not drawn),51.5%
4,CN1CCC(n2nc(CC3CC3)nc2-c2ccc(F)cc2Cl)CC1,34.9%
5,CC(=O)c1c(F)cccc1NCC(O)C1CC1 (stereo not drawn),26%
6,CN1CCN(c2cc(CNC(=O)Cn3cccn3)ccn2)CC1,37.8%
7,Cc1cccc(N2CCOCC3(C2)CN(c2ccoc2)C(=O)CO3)n1 (stereo not drawn),32.5%
8,COc1ccc(CN2CCn3cc(Cn4cccn4)nc3C2)cc1,7.9%
9,CNC(=O)CCN(C)CC1(c2ccc(Br)cc2)CC1,-0.532%
10,O=C(NCC(=O)N1CCCC1Cc1cccc(F)c1)C1CCCC1 (stereo not drawn),7.19%
11,Cc1cccc(CN2C[C@@H]3CN(C(=O)[C@H]4CCCO4)C[C@@H]3C2=O)c1,58.2%
12,COc1cc(N2CCC3(CC2)CCN(c2cccnc2)C3=O)ncn1,68.4%
13,CC(C)N1CCC(c2n[nH]cc2S(C)(=O)=O)CC1,-8.58%
14,Cc1nn2c(N3CCCC(C(N)=O)C3)cc(-c3ccccc3)nc2c1C (stereo not drawn),-32.2%
15,CCn1nc(C)cc1C(=O)N1C[C@H]2CCC[C@@]2(COc2ccccn2)C1,-36.9%
16,c1ccc2oc(CN3CCCC(Cn4cncn4)C3)nc2c1 (stereo not drawn),16.34%
17,CC(C)c1noc(CCCC(=O)N2CCN(Cc3ccccn3)CC2)n1,40%
18,CCCn1c(C)c(CC(=O)N(C)CCO)c2c1CC(C)(C)CC2=O,48.1%
19,CCCN1CCN(Cc2cccc(OC(C)C)c2)[C@H]2CS(=O)(=O)C[C@H]21,40.1%
20,O=C(CCNc1ccccc1)NC1CCN(C(=O)C2CCCCC2)CC1,27.6%
21,CCCS(=O)(=O)N1CCC(n2nc(-c3cc(C)oc3C)ccc2=O)CC1,68.4%
22,Fc1ccc(-c2nc(CNC3CCc4ncnn4C3)cs2)cc1 (stereo not drawn),48.8%
23,C[C@H](CCO)NS(=O)(=O)c1ccc(Br)cn1,21.7%
24,CC(C)NC(=O)Nc1nc2c(s1)CN(C(=O)NCc1cccs1)CC2,46.4%
25,COCCN(Cc1cnn(C)c1)c1nc2c(s1)c(C)nn2C,45.2%
26,Cc1ccoc1CNC(C)c1nnc2n1CCCC2 (stereo not drawn),34.1%
27,CN(C)c1nccc(C2CCCCN2Cc2cnn3cccnc23)n1 (stereo not drawn),-29.9%

row,SMILES,INHIBITION
1,COc1cccc([C@H]2CN(C(=O)c3cc(C)on3)C[C@@H]2N)c1,23.5%
2,FC(F)(F)c1cc(C2CCNCC2)nc(-c2ccsc2)n1,1.62%
3,COc1cccc(CN(C)C(=O)CN2CCN(c3nccn3C)CC2)c1,-20.6%
4,Cc1ccc(C2CCCN(S(=O)(=O)N3CCOCC3)C2)nc1 (stereo not drawn),19.85%
5,CC(C)(C)c1n[nH]c(C2CN(C(=O)c3cc(C4CC4)[nH]n3)CCO2)n1 (stereo not drawn),-21.2%
6,NCC1Cn2nnc(-c3cccc(F)c3)c2CO1 (stereo not drawn),6.8%
7,Cc1ncsc1C(=O)OCCN1CCCCCC1=O,-60.9%
8,CCN1CC(O)CN(C(=O)c2ccc(SC)cc2)CC1=O (stereo not drawn),47.2%
9,CN1CCN(Cc2ccncc2)C(=O)C12CCN(Cc1ccsc1)CC2,1.34%
10,COc1ccc2c(c1)NC(C1CCN(C(=O)C(C)C)CC1)NS2(=O)=O (stereo not drawn),-12.3%
11,CC(=O)N1CCC(Cc2ccc(-c3ccnn3C)nc2)CC1,9.45%
12,CC(=O)Nc1cccc(CN2CCCC2C(=O)Nc2nccs2)c1 (stereo not drawn),34.6%
13,CCS(=O)(=O)N1CCc2ccc(NC(=O)Nc3cccc(F)c3)cc21,91.4%
14,COCC(=O)N[C@H]1C[C@@H](C(=O)NCCc2cccc(Cl)c2)N(C)C1,31.1%
15,CS(=O)(=O)N[C@@H]1CN(C(=O)c2cc3ccccc3s2)C[C@H]1O,-19.7%
16,CCC(CC)NC(=O)c1ccc2nnc(C3CCN(C(C)=O)C3)n2c1 (stereo not drawn),50.7%
17,O=C(NCCN1CCOCC1)c1ccc(-c2ccc(F)cc2)nc1O,61.2%
18,CCSCCNC(=O)c1ccc(S(=O)(=O)N2C[C@H]3C[C@@H]2CN3)cc1,9.91%
19,COc1cccc(CN(C)C(=O)CN2CCN(CCO)CC2)c1,13.7%
20,CN(C)S(=O)(=O)N1CCN(c2ccnc(N3CCCC3)n2)CC1,5.14%
21,COCC1CN(C(=O)COc2ccccc2)Cc2ncn(C)c21 (stereo not drawn),51.2%
22,O=C(NCCCN1CCOCC1)c1ccn(-c2ccc3ccccn23)n1,39.8%
23,Cc1cc(N2CC(c3n[nH]c4nccnc34)C2)ncn1,18.3%
24,Cc1ccc2c(c1)C(=O)NCC1(CCN(Cc3ccccc3)CC1)O2,-6.92%
25,COc1ccc(Nc2nc(N)c(C(C)=O)s2)cc1OC,27.5%
26,Cc1nc2sccn2c1C(=O)N1CCc2c(nc(N)[nH]c2=O)C1,-31.6%
